Here are results for 37 compounds from PubChem BioAssay (NCI).

SMILES strings stand for the structures. This is part of a sample that, as a whole, favours compounds with a hit. Of some 83,000 tested, about 20% had one in any assay.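 The endpoint reported here, percent growth, reads 100 for growth as untreated, 0 for no net growth and -100 for all cells dead.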 A number with no mark means an inactive call. Activity calls are given as the source filed them. The calls were made as follows: active = growth percent below 10; inactive = the rest.

The assay relates to PC-3 prostate. Kind of assay: NCI-60 one-dose screen, 48 h (100 = growth as untreated, 0 = no growth, -100 = all killed). The following applies: 10 µM unless noted.
Regarding `COc1cc(OC)cc(C2=C3CC[C@@H]4[C@H](CC[C@]5(C)C(=O)CC[C@@H]45)C3=CC3C(O)c4cccnc4N4C(=O)COC234)c1` (some centres not stated), the growth was 94.7%.

Turning to `CC(=O)Cc1nsc(NC(=O)c2cc(-c3cc(Cl)cc(Cl)c3)oc2C)n1`, the growth is 93.7%.

As to `CCOC(=O)c1cn2ncnc(Oc3ccc(NC(=O)NC4CCCCC4)c(Cl)c3)c2c1C`, the growth was 67.7%.

For `Cc1nnc(NC(=O)c2nc(S(=O)(=O)Cc3ccc(F)cc3)ncc2Cl)s1`, the growth was 71.4%.

Regarding `C#CCOc1ccc2ncnc(Nc3ccc(NC(=O)CCl)cc3)c2c1`, the growth is 6.66% (active).

Turning to `CCOC(=O)C#Cc1c(C(=O)OCC)nnn1[C@@H]1O[C@H](CO)[C@H]2OC3(CCCCC3)O[C@H]21`, the growth was 86.7%.

`C/C(=N/O)c1ccc(F)cc1`: the growth is 75.5%.

Consider `CCOC(=O)Cn1c(O)c(N=Nc2ccc(S(N)(=O)=O)cc2)c2cc(Br)ccc21`, for which the growth is 70.8%.

As for `Cc1nc(N2CCOCC2)sc1S(N)(=O)=O`, the growth is 92.3%.

For `COc1ccc(OC)c(C(=O)/C=C/c2cc3c(c(OC)c2OC)OCO3)c1`, the growth was 61.8%.

For `O=c1oc2ccccc2cc1C1=NN=C(SCc2ccccc2)SC1`, the growth is 94%.

In the case of `COc1ccc(C(=S)N2CCN(c3ccccc3Cl)CC2)cc1OC`, the growth is 90.3%.

Consider `Cc1ccc(/C=C2\CN(C(=O)OC(C)(C)C)C/C(=C\c3ccc(C)cc3)C2=O)cc1`, for which the growth is 29.9%.

`O=C(Nc1nn(-c2ccc(Cl)cc2Cl)nc1-c1ccccc1)c1ccccc1`: the growth was 84.3%.

With `CCN(CC)c1ccc(/C=C/C(=O)c2ccc(Nc3nc(Nc4ccccc4)nc(Nc4ccccc4)n3)cc2)cc1`, the growth was 34.1%.

For `COC(=O)[C@H]1CCCN1C[C@@H](O)CN1C(=O)/C(=C\c2cc(OC)c(OC)c(OC)c2)c2ccccc21`, the growth was 91.4%.

In the case of `CN(C)c1ccc(Nc2cc(-c3cccc(OC(F)(F)F)c3)nc3ccc(N4CCCC4)cc23)cc1`, the growth was 18%.

As to `O=C(Nc1cc(Cl)ccc1O)c1ccc(Nc2ccnc(C(F)(F)F)c2)cc1`, the growth is 14.7%.

For `COc1cc(OC)c2sc(-c3ccc(-n4cncc4-c4ccc(OC)c(OC)c4)cc3)nc2c1`, the growth is 27.6%.

For the compound `O=C1c2cccnc2C(=O)c2c1c(C(=O)NCCCN1CCCCC1)c1ccccn21`, the growth was -18% (active).

With `CCOC(=O)c1ccc2[nH]c(O)c(C(=Nc3ccc(N(C)C(=O)CN4CCN(C)CC4)cc3)c3ccccc3)c2c1`, the growth is 4.9% (active).

On to `CCN1C(=O)N(CC)C2C1NN=c1s/c(=C\c3cccc([N+](=O)[O-])c3)c(=O)n12` (configuration not stated), for which the growth is 33.7%.

As for `CC1=C(Nc2ccc(N3CCN(C)CC3)cc2)C(=O)c2cncnc2C1=O`, the growth was 21.7%.

Take `O=C1Nc2ccc(Br)cc2/C1=N/c1n[nH]c(=S)s1`: the growth is 95%.

With `CCN(c1ccc(Cl)cc1)c1nc(-c2ccc([N+](=O)[O-])cc2)cs1`, the growth is 92.6%.

For the compound `C=C(C)[C@@H]1CC[C@]2(C)[C@H](CC=C3[C@@H]4[C@H](C)[C@@H](C)CC[C@]4(CO)CC[C@]32C)[C@@]1(C)CCCN`, the growth was 11%.

In the case of `O=C(/C=C(/C=C/c1cccc2[nH]ccc12)OB(F)F)/C=C/c1cccc2[nH]ccc12`, the growth is -42.5% (active).

Take `CCN1CC(=O)N(/N=C2\C(=O)Nc3ccccc32)C1=S`: the growth is 92%.

Turning to `CCN1CCN(c2cc(C(=O)Nc3nc(-c4cc(OC)c(OC)c(OC)c4)cs3)cc(C(F)(F)F)c2)CC1`, the growth is 57.1%.

`COc1ccc(-c2nc(/C=C3\SC(=NCc4ccccc4)NC3=O)c3ccccn23)cc1`: the growth is 13.7%.

`CCOC(=O)C(=Cc1cccc(Br)c1)C(=O)OCC`: the growth is 40.8%.

For `N#CC1=C(N)Oc2c(sc3c(F)cccc23)C1c1ccc(F)cc1` (configuration not stated), the growth was 28.7%.

As for `CCOc1nc(-c2ccccc2)cc2c(O)c(C(=O)NN)[nH]c(=O)c12`, the growth is 83%.

As to `O=C1c2cccc(NCCN=Cc3cc(O)ccc3O)c2C(=O)c2c(NCCN=Cc3cc(O)ccc3O)cccc21`, the growth is -38.4% (active).

Take `C=CCn1cc(-c2nc3ccccc3s2)c2cc(-c3ccc4c5c(cccc35)C(=O)N(N)C4=O)ccc21`: the growth was 88.2%.

Consider `CCOC(=O)CNP(=O)(OC[C@@H](Cc1ccccc1)NC(=O)c1cc2ccccc2s1)Oc1ccccc1` (some centres not stated), for which the growth is 85.5%.

Consider `CCC(=C(c1ccc(OCCN2CCCC2)cc1)c1ccc(OCCN2CCCC2)cc1)c1ccc(Cl)cc1`, for which the growth is -7.15% (active).
